# Test results reported in PubChem BioAssay.
# Active and inactive are the calls of the source.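 The calls were made as follows, unless noted: active = inhibition of the reporter signal at or above 50%; inactive = inhibition below 50%.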
# Key:
# [1] = inhibitors of TNFa-induced NFkB p65 translocation, primary screen, imaging, HUVEC, MLSMR starter and 10KST1 sets (AID 438;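 active = inhibition above 20% together with a positive visual image hit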;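 also: compound added about 3h40 before a 20 min TNFalpha stimulation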;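 as to inhibition: signal is the nuclear over cytoplasmic p65 intensity ratio per well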); settings: HUVEC TNFa-induced p65 nuclear translocation; cell count: measured here: nuclei count (cytotoxicity indicator), at 2.08 µM; inhibition: at 2 µM, stronger effect = higher value, 0% TNFa-plus-vehicle, 100% no-TNFa wells
# [2] = reduction of polyQ htt aggregates in cells – imaging, exon1htt(103Q)mCFP cells, high-content imaging, primary screen (AID 483;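 active = visual image review flags a hit and inhibition of aggregation exceeds 20%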;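 also: compound exposure lasted 3 days before fixation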;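 as to nuclei count: percent of the per-plate median nuclei count of sample wells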); settings: exon1htt(103Q)mCFP cell line, aggregate imaging, at 2 µM; inhibition of aggregation: stronger effect = higher value; nuclei count: measured here: cell count, toxicity
# [3] = endothelial E-selectin expression blockers – imaging, HUVEC, immunofluorescence, MLSMR starter and 10KST1 sets, primary screen (AID 487;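 active = visually confirmed hit in the image check and inhibition above 20%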;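 as to inhibition: signal is fraction of cell area covered by stained E-selectin grains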;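 as to nuclei count: 100% = median nuclei count of all wells on the same plate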); settings: HUVEC TNFalpha-induced E-selectin immunofluorescence imaging, at 2 µM; inhibition: stronger effect = higher value; nuclei count: measured here: cell number, toxicity
# [4] = target: Voltage-gated potassium channel subunit beta-2 (Rattus norvegicus) (UniProt P62483); assay: inhibitors of rat Kvbeta2 reductase activity – biochemical, NADPH fluorescence, primary screen (AID 622;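 active = fluorescence slope higher than the sample average by over 3 SD, cut at about -0.22 in these data, passing the limit was not always enough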;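 also: slope of raw intensity against log time taken from 70 to 1610 s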); settings: recombinant KvBeta, 4-cyanobenzaldehyde reduction, at 10 µM, stronger effect = higher value
# Chain of Voltage-gated potassium channel subunit beta-2 (Rattus norvegicus) (P62483 whole entry, looked up): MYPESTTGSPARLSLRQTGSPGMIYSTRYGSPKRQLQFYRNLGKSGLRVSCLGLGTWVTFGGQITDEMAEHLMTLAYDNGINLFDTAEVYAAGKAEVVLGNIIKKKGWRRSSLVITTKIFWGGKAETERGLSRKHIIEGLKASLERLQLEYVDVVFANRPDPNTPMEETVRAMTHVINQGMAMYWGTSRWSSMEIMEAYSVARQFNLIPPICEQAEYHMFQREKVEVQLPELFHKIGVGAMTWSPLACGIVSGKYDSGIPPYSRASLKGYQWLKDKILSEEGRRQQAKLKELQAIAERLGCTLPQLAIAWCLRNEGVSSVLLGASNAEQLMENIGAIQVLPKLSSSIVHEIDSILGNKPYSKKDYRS
# [5] = target: Voltage-gated potassium channel subunit beta-2 (Rattus norvegicus) (UniProt P62483); assay: enhancers of rat Kvbeta2 NADPH turnover – biochemical, NADPH fluorescence, primary screen (AID 623;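 active = NADPH fluorescence slope more negative than the mean of all samples by about 3 SD, 99.7% confidence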;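 also: fluorescence intensity change per second fitted from 20 to 320 s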); settings: Recombinant KvBeta, NADPH fluorescence decrease slope, 10 min; at 10 µM; stronger effect = lower value
# [6] = target: Alpha-2C adrenergic receptor (Homo sapiens) (UniProt P18825); assay: compounds altering alpha2C-coupled GIRK flux – cell-based, HEK293 alpha2C/GIRK1/2, thallium flux, primary screen (AID 624;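 active = fluorescence slope after compound addition differing from the mean of all screened samples at 99.7% confidence, in either direction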;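 also: slope of fluorescence ratio to pre-addition baseline per second over 15 to 24 s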); settings: thallium flux BTC fluorescence, at 10 µM, actives lie on both sides
# Chain of Alpha-2C adrenergic receptor (Homo sapiens) (P18825 whole entry, looked up): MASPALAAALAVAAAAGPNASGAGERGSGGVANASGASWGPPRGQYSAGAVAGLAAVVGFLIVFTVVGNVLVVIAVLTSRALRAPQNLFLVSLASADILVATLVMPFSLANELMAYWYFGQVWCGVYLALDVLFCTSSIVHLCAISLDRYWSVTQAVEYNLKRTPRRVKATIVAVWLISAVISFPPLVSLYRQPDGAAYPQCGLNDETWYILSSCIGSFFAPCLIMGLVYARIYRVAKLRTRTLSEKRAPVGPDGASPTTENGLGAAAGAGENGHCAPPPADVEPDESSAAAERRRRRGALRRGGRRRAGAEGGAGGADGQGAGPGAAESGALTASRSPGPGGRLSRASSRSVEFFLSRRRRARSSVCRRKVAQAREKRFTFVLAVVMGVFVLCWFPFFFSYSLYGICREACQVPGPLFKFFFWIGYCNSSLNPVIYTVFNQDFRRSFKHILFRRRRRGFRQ
# [7] = blockers of RIG-like receptor reporter activation – cell-based, Sendai virus stimulus, luciferase, 10K MLSCN set, TLR/RLR signaling modifier project, primary screen (AID 602276;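 active = inhibition at or above 50% at 10 µM; inactive = inhibition below 50%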;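 also: firefly luciferase from ISG56 promoter only with Renilla not read in this screen; 0% = Sendai virus plus DMSO and 100% = medium plus DMSO without virus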); settings: HEK293 RL24 IRF3 luciferase reporter, at 10 µM, stronger effect = higher value
# [8] = TLR3 IRF3 reporter activation blockers – cell-based, poly I:C stimulus, luciferase, 10K MLSCN set, primary screen (AID 602277); settings: HEK293-TLR3 RL24 IRF3 luciferase reporter, at 10 µM, stronger effect = higher value
Structure (SMILES),cell count [1],inhibition [1],inhibition of aggregation [2],nuclei count [2] [%],inhibition [3],nuclei count [3] [%],fluorescence slope [4],NADPH fluorescence slope [5],slope [6],inhibition [7],inhibition [8]
O=C(Cn1nnc(-c2ccc(S(=O)(=O)N3CCCC3)cc2)n1)NCC1CCCO1 (stereo not drawn),374,-6.9% (inactive),7.6% (inactive),95,-7.7% (inactive),112,-0.481 (inactive),3.3e-05 (inactive),0.00625 (inactive),-11.8% (inactive),15.1% (inactive)
Cc1sc2nc(SCC(=O)Nc3c(C)n(C)n(-c4ccccc4)c3=O)n(C)c(=O)c2c1C,556,-8.3% (inactive),9% (inactive),74.8,13.4% (inactive),118,-0.376 (inactive),1e-05 (inactive),0.00842 (inactive),5.86% (inactive),-5.09% (inactive)
Cc1cc2ncc(-c3ccc(Cl)cc3)c(N)n2n1,930,-1.7% (inactive),-6% (inactive),129,-36.3% (inactive),125,-0.583 (inactive),2.1e-05 (inactive),0.00574 (inactive),-34% (inactive),-158% (inactive)
O=C(O)c1cccc(NC(=O)C2C3C=CC(C3)C2C(=O)OCC(F)(F)C(F)F)c1 (stereo not drawn),683,8.3% (inactive),28.9% (inactive),47.7,-33.6% (inactive),98.7,-0.38 (inactive),-3.4e-05 (inactive),0.00482 (inactive),10.2% (inactive),26% (inactive)
Cc1cc(C)c(C#N)c(SCC(=O)Nc2ccc(S(=O)(=O)Nc3onc(C)c3C)cc2)n1,607,2.9% (inactive),3.9% (inactive),103,-59.1% (inactive),122,-0.448 (inactive),1.9e-05 (inactive),0.00553 (inactive),9.61% (inactive),24.3% (inactive)
COc1ccc(OCC(=O)Nc2ccc(N3CCOCC3)c(Cl)c2)cc1,651,7.5% (inactive),-18.9% (inactive),101,-144% (inactive),109,-0.488 (inactive),-1.5e-05 (inactive),0.00692 (inactive),10.5% (inactive),5.62% (inactive)
CCN1CCN(CCCNC(=O)c2cc3sccc3n2CC)CC1,605,11% (inactive),-0.9% (inactive),105,37.9% (inactive),108,-0.586 (inactive),-3.5e-05 (inactive),0.00699 (inactive),-14.9% (inactive),15.5% (inactive)
c1ccc(N=P(c2nc3ccccc3o2)(N2CCOCC2)N2CCOCC2)cc1,547,-7.9% (inactive),23.4% (inactive),87.6,-1.8% (inactive),107,-0.497 (inactive),-1.9e-05 (inactive),0.00625 (inactive),3.09% (inactive),-19.6% (inactive)
O=C(OC1CCOC1=O)c1ccc2ccccc2n1 (stereo not drawn),633,4.2% (inactive),-0.9% (inactive),100,38.1% (inactive),76,-0.324 (inactive),2.9e-05 (inactive),0.00579 (inactive),20.6% (inactive),29.1% (inactive)
CC(C)(C)NC(=O)CN(C(=O)C1CSC(=O)C1)c1ccc2c(c1)OCCO2 (stereo not drawn),612,2.9% (inactive),7.5% (inactive),95.8,7.1% (inactive),108,-0.362 (inactive),-6.7e-05 (inactive),0.00456 (inactive),-11.9% (inactive),-7.89% (inactive)
O=C(CS(=O)(=O)c1cn(Cc2ccc(Cl)cc2)c2ccccc12)N1CCOCC1,531,4.3% (inactive),37.8% (inactive),91.1,-8.5% (inactive),110,-0.504 (inactive),7.7e-07 (inactive),0.00671 (inactive),5.23% (inactive),17.5% (inactive)
CCCCn1c(SCC(=O)NCc2ccccc2)nc2ccc(N3CCOCC3)cc2c1=O,372,4.3% (inactive),10.3% (inactive),89,-28% (inactive),110,-0.351 (inactive),2.2e-06 (inactive),0.00561 (inactive),-6.72% (inactive),5.47% (inactive)
Cc1cc2c(c(=O)o1)C(C13C=CC(CC1)C3)C(C#N)=C(N)O2 (stereo not drawn),326,5.3% (inactive),-3.9% (inactive),102,-56.1% (inactive),118,-0.499 (inactive),-5.8e-05 (inactive),0.0051 (inactive),5.92% (inactive),13.6% (inactive)
